High-throughput results: PubChem BioAssay, Paczesny and Yang Labs, IUPUI and University of Michigan
The full list was thinned out, with hits kept by preference.
ST2 inh: inhibitors of human ST2 (IL1RL1) binding to IL-33, primary screen, biochemical, AlphaLISA; Interleukin-1 receptor-like 1 (Homo sapiens), Q01638; AlphaLISA ST2-Fc/biotin-IL-33 interaction, 1 h; inhibition, % for hits at 17 µM; actives 2.3% (n = 78,000); in the data active = inhibition above about 30%
Target sequence (Q01638 whole entry, looked up): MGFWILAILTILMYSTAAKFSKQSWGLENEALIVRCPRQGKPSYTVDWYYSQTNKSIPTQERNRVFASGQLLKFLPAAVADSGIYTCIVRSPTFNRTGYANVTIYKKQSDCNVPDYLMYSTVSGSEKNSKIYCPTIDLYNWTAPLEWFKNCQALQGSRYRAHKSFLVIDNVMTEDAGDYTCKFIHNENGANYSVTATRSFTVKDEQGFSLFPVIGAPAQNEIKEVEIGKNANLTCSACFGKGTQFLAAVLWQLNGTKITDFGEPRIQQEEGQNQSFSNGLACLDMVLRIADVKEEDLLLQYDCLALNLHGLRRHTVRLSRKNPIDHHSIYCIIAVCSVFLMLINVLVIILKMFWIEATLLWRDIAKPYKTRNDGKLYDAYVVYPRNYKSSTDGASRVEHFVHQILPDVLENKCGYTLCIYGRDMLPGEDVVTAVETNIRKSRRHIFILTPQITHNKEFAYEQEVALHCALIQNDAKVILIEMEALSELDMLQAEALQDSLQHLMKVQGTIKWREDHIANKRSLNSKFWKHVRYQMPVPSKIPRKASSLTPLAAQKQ
An asterisk follows results filed as active; i = inactive; ! = not confirmed by another sample.

SMILES | ST2 inh
C=C(C)CN(CC)Cc1ccc(-c2ccccc2[N+](=O)[O-])o1 | 33%*
CC(C(=O)N(C)C)N(C)Cc1cccc(C(=O)Nc2ccc[nH]c2=O)c1 (stereo not drawn) | i
COCCN1CC(C(=O)NCc2csc(-c3ccccc3)n2)CCC1=O (stereo not drawn) | i
Cc1cc(N(C)C)nc(Nc2ccc(NC(=O)CCC3CCCC3)cc2)n1 | i
COc1cccc(C=Nc2ccc(N=Cc3cccc(OC)c3OC)cc2)c1OC | i
Cc1ccc(NC(=O)c2ccc(-c3ccc([N+](=O)[O-])cc3)o2)cc1-c1nc2ncccc2o1 | i
Cc1ccc(-n2c(SCc3ccccc3)nc3c(c2=O)SCC3)cc1 | 30%*!
OC(COc1ccc(C2C=CCC2)cc1)CN1CCCCC1 (stereo not drawn) | 52%*
COc1cc(C(c2ccc(C)o2)c2ccc(C)o2)c([N+](=O)[O-])cc1OC | 36%*
Cc1c(CN(C)c2ccc(-c3nccn3C)nn2)[nH]c2ccccc12 | i
CC(C)COC(=O)C1C2C=CC3(CN(c4cccc(Cl)c4)C(=O)C13)O2 (stereo not drawn) | i
CCOC(=O)C1(CC2CC2)CCN(Cc2ccc(SC)cc2)CC1 | i
CCCOc1ccc(-c2nc3s/c(=C\c4ccc(OC)cc4)c(=O)n3n2)cc1 | i
O=C(NC1CCCCC1)c1cc2cc3ccc(Cl)cc3nc2o1 | 43%*!
CC(C)C(NS(=O)(=O)c1cccs1)C(=O)NCCCN1CCCC1 (stereo not drawn) | i
c1ccc(CN2CCC[C@H]2c2nc(-c3ccc(OC4CCCCC4)nc3)no2)cc1 | i
CC1=NN(c2ccc(Br)cc2)C(=O)/C1=C\c1ccc(-c2cccc([N+](=O)[O-])c2)o1 | i
O=C(Nc1ccccc1F)c1ccccc1 | i
Cc1ccc(S(=O)(=O)N2CCN(c3nc(-c4cccs4)cs3)CC2)cc1 | 32%*
Cc1cc(N2CCCC(C(=O)c3ccc4c(c3)OCO4)C2)nc(N)n1 (stereo not drawn) | i
O=C1CSC(c2ccccc2)N1c1ccc(Cl)cc1 (stereo not drawn) | i
CC1CN(C(=O)c2ccco2)CCN1C(=O)c1ccco1 (stereo not drawn) | i
O=C1CC(c2ccccc2)CC2=C1C(c1cc(Br)ccc1F)Nc1ccccc1N2 (stereo not drawn) | i
Cc1cc(Cc2ccc(NC(=O)c3cccs3)c(C)c2)ccc1NC(=O)c1cccs1 | i
O=C(NC1CCCCCC1)c1cc2cc3ccc(Cl)cc3nc2o1 | 36%*!
SMILES | ST2 inh
O=[N+]([O-])c1ccc(N2CCN(S(=O)(=O)Cc3ccccc3)CC2)cc1NCc1cccnc1 | i
Cc1ccc(-n2nc3c(c2NC(=O)c2ccccc2Br)CSC3)cc1 | i
O=C(CC(=O)c1ccc([N+](=O)[O-])cc1)c1ccccc1 | i
Cn1cc(C(=O)NC2CCCCCC2)c2c3ccccc3n(C)c2c1=O | i
COc1ccccc1OCC(=O)Nc1sc2c(c1C(N)=O)CCCC2 | i
COc1ccc(CNc2ccc3c(c2)ncn3-c2ccccc2)cc1 | i
CCc1cn[nH]c1C1CCN(C(=O)c2cccc(O)c2C)CC1 | i
C/C(Cl)=C\CN1C(=O)C(=O)c2cccc(C)c21 | 54%*
Fc1ccc(Nc2ncnc3c2cnn3-c2ccccc2)cc1Cl | i
Cc1ccc(S(=O)(=O)N2CCSC2c2ccccc2Cl)c(C)c1 (stereo not drawn) | i
COc1ccccc1NS(=O)(=O)c1ccc(Cl)cc1 | i
C=CCNc1nc2ccccc2nc1NS(=O)(=O)c1ccc(Br)cc1 | 33%*
COc1ccc2oc(=Nc3cccc(C#N)c3)c(C(=O)NC(C)=O)cc2c1 | i
CC(C)(C)c1ccc(S(=O)(=O)N=C2C=CC(=O)c3ccccc32)cc1 | 44%*
CC1=C(C#N)C(=O)NC(=O)/C1=C\c1ccc(-c2cccc([N+](=O)[O-])c2)o1 | 30%*
O=C(Nc1ccc(Br)cc1)c1cc(-c2ccc(F)cc2)on1 | i
Oc1oc(-c2ccc(Br)cc2)nc1C=Nc1ccc(Cl)cc1Cl | i
O=S(=O)(c1ccccc1)c1nc(-c2ccco2)oc1SCc1ccccc1F | i
O=C(Nc1c(C(=O)Nc2cccc(F)c2)oc2ccccc12)c1ccco1 | i
CC(=O)Nc1ccc(N=Cc2ccccc2O)cc1 | i
Cc1ccc2c(N)c(C(=O)c3ccc(Cl)cc3)sc2n1 | i
CCc1nnc(NC(=O)CSc2nc3c([nH]c4ccccc43)c(=O)n2C)s1 | i
CCOC(=O)C1(CCc2ccccc2)CCN(C(=O)CCc2c(C)noc2C)CC1 | i
CCOC(=O)c1nn(Cc2ccc(OC)cc2)c2c1CN(C(=O)C1CCCO1)CC2 (stereo not drawn) | i
CC1=NN(c2ccc(F)cc2)C(=O)/C1=C/c1ccc(N(C)C)c([N+](=O)[O-])c1 | i
SMILES | ST2 inh
CS(=O)(=O)N1CCN(c2ccc([N+](=O)[O-])c(NCCN3CCOCC3)c2)CC1 | i
CC(C)c1ccc(N(C(=O)CCc2ccccc2)C2C=CS(=O)(=O)C2)cc1 (stereo not drawn) | i
COC(=O)c1cccc(N2C(=O)[C@H]3[C@@H](C2=O)[C@@]2(C)C=C[C@H]3O2)c1 | i
Cc1ccccc1OCCNS(=O)(=O)c1cccc([N+](=O)[O-])c1 | i
Cc1nc2cc(NC(=O)c3ccccc3)ccc2n1Cc1ccccc1 | i
O=C(O)CCCC[C@@H]1CCSS1 | i
CC1(C)Cc2c(c(N3CCOCC3)nc3sc(C(=O)O)c(N)c23)CO1 | i
COc1ccc(OC)c(NC2=NC3CS(=O)(=O)CC3S2)c1 (stereo not drawn) | i
CN1/C(=C\C(=O)c2ccc([N+](=O)[O-])cc2)C(C)(C)c2ccccc21 | 36%*
COc1ccc(Nc2cc(C)nc(N3CCN(S(=O)(=O)c4ccc(OC)c(C)c4)CC3)n2)cc1 | i
COC(=O)C1=C(NC(=O)c2ccc(Cc3ccccc3)cc2)CCS1 | 31%*
O=C(Nc1cccc([N+](=O)[O-])c1)c1cc2cc(Br)cc(Br)c2oc1=O | i
O=C(c1ccc(N2CCOCC2)nc1)N1CCC(CCc2ccccc2)CC1 | i
Cc1ccc(C)c(CSC2=NCCN2C(=O)Cc2cccs2)c1 | i
Cc1cc(C)n(-c2cc(N3CCN(C(=O)c4ccco4)CC3)ccc2[N+](=O)[O-])n1 | i
Cc1ccc(C(=O)Nc2ccc(N3CCOCC3)c(Cl)c2)c(Cl)c1 | i
O=c1/c(=C/c2ccc(-c3cccc([N+](=O)[O-])c3)o2)sc2nc3ccccc3n12 | i
COC(=O)c1cccc(NC(=S)N[C@H]2CO[C@H]3[C@@H]2OC[C@H]3OC(=O)NC2CCCCC2)c1 | i
O=C(Nc1ccc(-c2nc3ccccc3s2)cc1)C(F)(F)F | i
N#Cc1c(N)nc2c(c1-c1ccccc1Cl)CCCCC2 | i
O=C1OC(c2ccc(Br)cc2)=N/C1=C\c1ccccc1 | i
Cc1cccc(OCC(=O)Nc2sc3c(c2C#N)CCC3)c1C | i
CC(Oc1ccc(C=C2C(=O)c3ccccc3C2=O)cc1)C(=O)O (stereo not drawn) | i
Cc1cc([N+](=O)[O-])ccc1NC(NC(=O)c1cccs1)C(=O)c1ccccc1 (stereo not drawn) | 35%*
CCc1ncc(C(=O)N2CCC(N(C)Cc3ccccc3)CC2)cn1 | i
Cc1cc([N+](=O)[O-])nn1CCCC(=O)Nc1ccc(Cl)cc1 | i
N#CC1=C(N)Oc2cc(O)ccc2C1c1cc(Br)cs1 (stereo not drawn) | i
COc1ccc(-n2nc3ccc(NC(=O)c4ccc(OC)c(Cl)c4)cc3n2)cc1 | 33%*
Cc1cc(C)c(NS(=O)(=O)c2ccc3c4c(cccc24)C(=O)N3)c(C)c1 | i
